Assay results taken from PubChem BioAssay (Tox21).
Several values for one entry are separate records, joined by “and”; a condition that tells them apart may be missing. Equal values may be shown once. Inconclusive results are not listed. Where a call stands in place of a potency, no number is given. Activity calls are given as the source filed them. Unless noted, the call rests on the fitted dose curve; in most records, active means well fitted curve in the direction sought with a large enough effect in the repeat runs; inconclusive means weak or mixed curves; inactive means no such curve, though single readings can be large; an effect the other way counts as inactive or inconclusive.

What was measured:
[1] = qHTS assay to identify small molecule antagonists of the estrogen receptor alpha (ER-alpha) signaling pathway using the BG1 cell line in the presence of 0.1 nM 17-beta-estradiol - cell viability counter screen (AID 1259241); further: nearly all actives have a fitted effect of over 40% in size
In short: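 Viability in VM7Luc4E2 cells after 22 hr compound exposure under 0.1 nM 17beta-estradiol stimulation, by CellTiter-Fluor.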

[2] = target: Androgen receptor (Homo sapiens) (UniProt P10275); test: qHTS assay to identify small molecule antagonists of the androgen receptor (AR) signaling pathway using the MDA cell line in the presence of 0.5 nM R1881 (AID 1259243); further: nearly all actives have a fitted effect of over 50% in size; further: potency means the concentration at half of the fitted maximal effect
Androgen receptor (Homo sapiens), sequence (P10275 whole entry, looked up): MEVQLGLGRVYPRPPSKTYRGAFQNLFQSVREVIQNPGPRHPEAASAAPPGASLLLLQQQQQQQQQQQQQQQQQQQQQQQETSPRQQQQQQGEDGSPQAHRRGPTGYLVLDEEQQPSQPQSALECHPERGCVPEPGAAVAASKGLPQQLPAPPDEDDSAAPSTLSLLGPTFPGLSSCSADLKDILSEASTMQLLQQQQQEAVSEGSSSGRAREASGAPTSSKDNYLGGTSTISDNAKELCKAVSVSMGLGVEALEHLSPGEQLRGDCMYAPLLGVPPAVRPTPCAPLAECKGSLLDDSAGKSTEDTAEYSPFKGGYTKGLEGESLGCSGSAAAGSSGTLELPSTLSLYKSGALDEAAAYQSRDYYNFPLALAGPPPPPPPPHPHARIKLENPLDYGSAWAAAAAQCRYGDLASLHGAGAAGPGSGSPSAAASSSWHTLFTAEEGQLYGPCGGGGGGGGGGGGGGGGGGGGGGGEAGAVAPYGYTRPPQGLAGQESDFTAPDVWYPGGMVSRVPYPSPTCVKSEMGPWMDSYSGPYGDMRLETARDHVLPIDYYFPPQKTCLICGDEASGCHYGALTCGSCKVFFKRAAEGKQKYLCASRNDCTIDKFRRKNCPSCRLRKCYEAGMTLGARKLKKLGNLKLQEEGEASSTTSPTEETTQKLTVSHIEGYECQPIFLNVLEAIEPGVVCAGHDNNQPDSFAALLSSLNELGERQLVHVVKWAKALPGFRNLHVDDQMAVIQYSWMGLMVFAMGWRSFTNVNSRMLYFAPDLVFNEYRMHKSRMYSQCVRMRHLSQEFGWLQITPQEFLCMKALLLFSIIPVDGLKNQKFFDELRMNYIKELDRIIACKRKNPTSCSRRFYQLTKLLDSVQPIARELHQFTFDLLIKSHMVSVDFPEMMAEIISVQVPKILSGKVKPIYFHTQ
In short: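 Inhibition of R1881 (0.5 nM final) induced reporter signal was measured in human MDA-kb2 cells; note the MMTV promoter also responds to GR. Exposure lasted 16 hr at 37C.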

[3] = target: Estrogen receptor (Homo sapiens) (UniProt P03372); test: qHTS assay to identify small molecule antagonists of the estrogen receptor alpha (ER-alpha) signaling pathway using the BG1 cell line in the presence of 0.1 nM 17-beta-estradiol (AID 1259244); further: nearly all actives have a fitted effect of over 50% in size; further: potency means the concentration at half of the fitted maximal effect
Estrogen receptor (Homo sapiens), sequence (P03372 whole entry, looked up): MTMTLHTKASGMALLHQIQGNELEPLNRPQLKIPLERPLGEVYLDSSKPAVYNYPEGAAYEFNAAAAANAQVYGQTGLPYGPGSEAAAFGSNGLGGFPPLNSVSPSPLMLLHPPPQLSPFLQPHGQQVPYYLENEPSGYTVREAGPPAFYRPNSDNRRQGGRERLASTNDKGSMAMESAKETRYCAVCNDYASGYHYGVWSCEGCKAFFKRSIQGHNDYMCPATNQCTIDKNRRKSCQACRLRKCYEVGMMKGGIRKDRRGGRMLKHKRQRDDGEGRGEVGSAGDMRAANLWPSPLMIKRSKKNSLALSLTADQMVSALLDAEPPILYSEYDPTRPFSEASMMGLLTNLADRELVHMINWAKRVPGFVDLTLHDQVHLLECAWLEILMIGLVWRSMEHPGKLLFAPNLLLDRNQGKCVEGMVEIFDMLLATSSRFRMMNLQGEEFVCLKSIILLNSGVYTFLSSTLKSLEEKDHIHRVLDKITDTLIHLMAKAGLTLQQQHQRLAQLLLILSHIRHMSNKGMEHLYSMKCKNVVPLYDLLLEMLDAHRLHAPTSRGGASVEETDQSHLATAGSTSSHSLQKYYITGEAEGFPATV
In short: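 Quantitative high-throughput screen in VM7Luc4E2 cells: compound plus 0.1 nM E2 (final), 22 h, 37C, 5% CO2; ONE-Glo added, 30 min room temperature, luminescence measured.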

[4] = qHTS assay to identify small molecule HDAC inhibitors (AID 1259364); further: nearly all actives have a fitted effect of over 45% in size; further: potency means the concentration at half of the fitted maximal effect
In short: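 Endogenous HDAC class I/II activity was measured in wild-type HCT-116 cells by HDAC-Glo luminescence after 2 h compound treatment.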

[5] = qHTS assay to identify small molecule HDAC inhibitors - cell viability counter screen (AID 1259365); further: series mostly up to about 92 µM; nearly all actives have a fitted effect of over 50% in size
In short: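 Cytotoxicity was gauged in wild-type HCT-116 cells after a brief 2hr treatment with DMSO-dissolved compounds at 37C and 5% CO2, using CellTiter-Glo luminescence developed for 30min at room temperature.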

[6] = qHTS assay to identify small molecule agonists of the sonic hedgehog signaling (Shh) pathway - cell viability counter screen (AID 1259366); further: nearly all actives have a fitted effect of over 50% in size; further: potency means the concentration at half of the fitted maximal effect
In short: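 Stable Gli1-Luc NIH/3T3 clone, 2,000 cells/well. Compound exposure 24hr at 37C. Read-out: CellTiter-Fluor fluorescence.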

[7] = qHTS assay to identify small molecule antagonists of the sonic hedgehog signaling (Shh) pathway - cell viability counter screen (AID 1259367); further: nearly all actives have a fitted effect of over 55% in size; further: potency means the concentration at half of the fitted maximal effect
In short: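 After a 4 hr settling period, 3T3 Gli1-Luc cells were treated with DMSO-dissolved chemicals and conditioned medium, kept 24 hr at 37C in 5% CO2, and assayed for viability by CellTiter-Fluor fluorescence following 1 hr reagent incubation.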

[8] = qHTS assay to identify small molecule agonists of the sonic hedgehog signaling (Shh) pathway (AID 1259368; calls by dose curve; further: nearly all actives have a fitted effect of over 15% in size; further: potency means the concentration at half of the fitted maximal effect)
In short: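 Luminescent signal was taken as a measure of Gli1-controlled luciferase expression in stably transfected NIH/3T3-derived cells that had been treated for 24 hr with compounds delivered in DMSO.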

[9] = qHTS assay to identify small molecule antagonists of the sonic hedgehog signaling (Shh) pathway (AID 1259369; calls by dose curve; further: nearly all actives have a fitted effect of over 45% in size; further: potency means the concentration at half of the fitted maximal effect)
In short: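 Screening used 3T3Gli1-Luc cells at 2,000 per well, compounds delivered in DMSO, and conditioned medium as agonist stimulus; plates incubated 24hr at 37 C and 5% CO2 before a 30min luciferase step.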

[10] = qHTS assay to identify small molecule agonists of the androgen receptor (AR) signaling pathway in the presence of an antagonist - cell viability counter screen (AID 1259379); further: nearly all actives have a fitted effect of over 25% in size; further: potency means the concentration at half of the fitted maximal effect
In short: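 In MDA-kb2 cells (human breast carcinoma, MMTV-luciferase), compounds at 15 concentrations plus 3.0uM nilutamide; 16 hr, 37C, 0% CO2; CellTiter-Fluor fluorescence read for viability.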

[11] = target: Androgen receptor (Homo sapiens) (UniProt P10275); test: qHTS assay to identify small molecule agonists of the androgen receptor (AR) signaling pathway in the presence of an antagonist (AID 1259381; calls by dose curve; further: nearly all actives have a fitted effect of over 15% in size)
In short: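 Here, 15-concentration compound series were pin-transferred onto MDA-kb2 MMTV-luciferase cells already dosed with nilutamide (3.0uM final). After 16hr at 37C, ONE-Glo was added and luminescence read 30min later at room temperature.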

[12] = qHTS assay to identify small molecule antagonists of the estrogen receptor beta (ER-beta) signaling pathway - cell viability counter screen (AID 1259382); further: series mostly up to about 92 µM; nearly all actives have a fitted effect of over 55% in size
In short: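 Tox21 10K library tested in qHTS format on ER-beta-bla HEK293T cells stimulated with 1nM E2; 16 hr treatment at 37C. Same-well CellTiter-Glo luminescence served as the cell viability measure.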

[13] = target: Estrogen receptor (Homo sapiens) (UniProt P03372); test: qHTS assay to identify small molecule agonists of the estrogen receptor alpha (ER-alpha) signaling pathway in the presence of an antagonist (AID 1259383; calls by dose curve; further: top concentration of the series differs between compounds; nearly all actives have a fitted effect of over 15% in size)
In short: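 In VM7Luc4E2 cells, 4,000 per well, compounds at 15 concentrations were co-incubated 22hr at 37C with 10.0nM final ICI-182,780. Luminescence from the stably transfected 4×ERE-luciferase reporter was recorded 30min after ONE-Glo addition.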

[14] = qHTS assay to identify small molecule agonists or antagonists of the thyroid stimulating hormone receptor (TSHR) signaling pathway - wild type cell line counter screen (AID 1259384; calls by dose curve)
In short: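 Wild-type HEK293 cells were plated 18 h at 37 C/5% CO2, pin-dosed with compound plus Ro20-1724 medium, held 30 min at room temperature, then given cAMP-d2 and anti-cAMP-cryptate; fluorescence was read after 1 h. Fifteen concentrations, triplicate.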

[15] = target: Thyrotropin receptor (Homo sapiens) (UniProt P16473); test: qHTS assay to identify small molecule antagonists of the thyroid stimulating hormone receptor (TSHR) signaling pathway (AID 1259385; calls by dose curve; further: nearly all actives have a fitted effect of over 20% in size)
Thyrotropin receptor (Homo sapiens), sequence (P16473 whole entry, looked up): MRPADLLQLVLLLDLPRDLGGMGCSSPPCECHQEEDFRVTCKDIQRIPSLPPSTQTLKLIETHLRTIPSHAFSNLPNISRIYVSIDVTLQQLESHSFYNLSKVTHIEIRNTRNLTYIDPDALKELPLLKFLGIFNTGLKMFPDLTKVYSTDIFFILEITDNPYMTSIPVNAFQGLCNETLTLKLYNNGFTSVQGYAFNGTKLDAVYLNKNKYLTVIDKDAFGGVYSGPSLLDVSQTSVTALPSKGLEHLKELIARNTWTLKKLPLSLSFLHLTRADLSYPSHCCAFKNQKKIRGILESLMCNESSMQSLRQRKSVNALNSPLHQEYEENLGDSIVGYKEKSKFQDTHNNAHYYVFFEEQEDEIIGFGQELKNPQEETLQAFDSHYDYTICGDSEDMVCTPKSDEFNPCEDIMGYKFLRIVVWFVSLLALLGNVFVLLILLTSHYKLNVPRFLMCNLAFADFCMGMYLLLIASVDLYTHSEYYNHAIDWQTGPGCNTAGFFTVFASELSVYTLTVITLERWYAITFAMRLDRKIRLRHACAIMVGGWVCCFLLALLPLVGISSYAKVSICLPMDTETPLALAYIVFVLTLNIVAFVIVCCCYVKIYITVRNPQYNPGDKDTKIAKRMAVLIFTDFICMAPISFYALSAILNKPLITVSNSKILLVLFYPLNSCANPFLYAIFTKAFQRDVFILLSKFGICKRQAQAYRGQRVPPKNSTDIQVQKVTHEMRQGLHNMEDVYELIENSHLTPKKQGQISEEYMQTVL
In short: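 TSHR-HEK293 cells were plated and held 18 h at 37C/5% CO2, then given compound plus Ro20-1724 and stimulated with TSH at 1.5 ng/mL final. After 30 min at room temperature, cAMP was detected with cAMP-d2/anti-cAMP-cryptate (1 h) by fluorescence.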

[16] = qHTS assay to identify small molecule antagonists of the androgen receptor (AR) signaling pathway using the MDA cell line in the presence of 0.5 nM R1881 - cell viability counter screen (AID 1259242); further: nearly all actives have a fitted effect of over 45% in size; further: potency means the concentration at half of the fitted maximal effect
In short: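 Fluorescence from CellTiter-Fluor, which reports protease activity of live cells, was read 30 min after reagent addition to MDA-kb2 cells that had been incubated 16 hr with compound and 0.5 nM R1881.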

[17] = target: Estrogen receptor beta (Homo sapiens) (UniProt Q92731); test: qHTS assay to identify small molecule agonists of the estrogen receptor beta (ER-beta) signaling pathway (AID 1259377; active means well fitted activation curve with a large enough effect in the signal ratio in the repeat runs, not every such curve was filed as active; the % refers to the signal ratio)
Estrogen receptor beta (Homo sapiens), sequence (Q92731 whole entry, looked up): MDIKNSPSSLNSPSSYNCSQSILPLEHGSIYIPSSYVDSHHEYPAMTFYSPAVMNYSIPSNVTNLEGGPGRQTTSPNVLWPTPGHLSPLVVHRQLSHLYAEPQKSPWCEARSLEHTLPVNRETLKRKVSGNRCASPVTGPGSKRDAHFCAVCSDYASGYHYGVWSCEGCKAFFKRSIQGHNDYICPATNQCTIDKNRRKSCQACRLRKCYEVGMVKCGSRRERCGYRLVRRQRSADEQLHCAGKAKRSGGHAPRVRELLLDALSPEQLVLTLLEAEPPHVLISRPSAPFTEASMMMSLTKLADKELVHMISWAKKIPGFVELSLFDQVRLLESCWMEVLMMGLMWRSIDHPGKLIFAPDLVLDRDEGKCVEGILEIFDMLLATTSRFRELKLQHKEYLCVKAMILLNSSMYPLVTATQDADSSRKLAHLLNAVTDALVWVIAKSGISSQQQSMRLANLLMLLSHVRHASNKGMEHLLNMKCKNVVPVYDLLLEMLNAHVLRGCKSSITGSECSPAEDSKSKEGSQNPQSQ
In short: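 Measured by fluorescence intensity from a B/G FRET beta-lactamase substrate (2 h, room temperature) in ER-beta-UAS-bla HEK293T cells treated with DMSO-dissolved compounds for 16 hr at 37C and 5% CO2.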

[18] = target: Estrogen receptor beta (Homo sapiens) (UniProt Q92731); test: qHTS assay to identify small molecule antagonists of the estrogen receptor beta (ER-beta) signaling pathway (AID 1259378; active means well fitted inhibition curve with a large enough effect in the signal ratio in the repeat runs, not every such curve was filed as active; the % refers to the signal ratio; further: potency means the concentration at half of the fitted maximal effect)
In short: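 ER-beta-UAS-bla HEK293T (GripTite) cells in 2% charcoal-stripped FBS medium were preincubated 6 hr at 37C, dosed with compound, then stimulated with 1 nM E2 (final) for 16 hr; beta-lactamase reporter read by B/G FRET fluorescence after 2 hr substrate loading.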

[19] = qHTS assay to identify small molecule agonists of the estrogen receptor beta (ER-beta) signaling pathway - cell viability counter screen (AID 1259380); further: nearly all actives have a fitted effect of over 30% in size; further: potency means the concentration at half of the fitted maximal effect
In short: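 Viability of ER-beta-UAS-bla HEK293T cells was determined by CellTiter-Glo luminescence following 16 hr treatment with test compounds at 37C.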

[20] = qHTS assay to identify small molecule phospholipidosis (PLD) inducers (AID 1259344; active means well fitted curve in the direction sought with a large enough effect; an effect the other way counts as inactive or inconclusive)
In short: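 HepG2 cells grown on collagen I take up LipidTOX Red while exposed to compound for 24 h; after fixation they are imaged at 20x and pit metrics are extracted.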

| SMILES | Potency [1] | Potency [2] | Potency [3] | Potency [4] | Potency [5] | Potency [6] | Potency [7] | Potency [8] | Potency [9] | Potency [10] | Potency [11] | Potency [12] | Potency [13] | Potency [14] | Potency [15] | Potency [16] | Potency [17] | Potency [18] | Potency [19] | outcome [20] |
| --- | --- | --- | --- | --- | --- | --- | --- | --- | --- | --- | --- | --- | --- | --- | --- | --- | --- | --- | --- | --- |
| CC1=C2C[C@H]3[C@@H](CC=C4C[C@@H](O)CC[C@@]43C)[C@@H]2CC[C@]12O[C@@H]1C[C@H](C)CN[C@H]1[C@H]2C | inactive | inactive | inactive | inactive | inactive | inactive | inactive | inactive | 266 nM (active) | 26.6 µM (active) | inactive | inactive | inactive | inactive | inactive |  |  |  |  |  |
| COc1ccc2c(c1OC)C(=O)O[C@@H]2[C@H]1c2cc3c(cc2CCN1C)OCO3 |  | inactive |  | inactive | inactive | 2.41 µM (active) | 3.03 µM (active) | inactive | inactive | inactive |  | inactive |  | inactive | inactive | inactive | inactive | inactive | inactive |  |
| CCOP(=S)(NC(C)C)Oc1ccccc1C(=O)OC(C)C (stereo not given) | inactive |  |  | inactive | inactive |  |  | inactive | inactive |  |  |  |  | inactive |  |  | inactive |  | 3.86 µM (active) |  |
| Nc1ccc(N=Nc2ccccc2)cc1 |  |  | inactive | 8.63 µM (active) | inactive | 15.4 µM (active) | 3.44 µM (active) | 4.86 µM (active) | 21700 nM (active) |  |  | inactive |  | inactive |  |  |  | 21.7 µM (active) |  | inactive |
| FC(F)C(F)(F)OCC(Cn1cncn1)c1ccc(Cl)cc1Cl (stereo not given) |  |  |  | inactive | inactive | 48.3 µM (active) |  | inactive |  |  |  |  |  | inactive |  | inactive | inactive |  | 60.8 µM (active) |  |
| CC(C)N(C(=O)CCl)c1ccccc1 | inactive | 19.3 µM (active) | 27.3 µM (active) and 54.5 µM (active) | inactive | inactive | 68.6 µM (active) and 9.69 µM (active) | 30.6 µM (active) and 24.3 µM (active) | inactive | 12.2 µM (active) and 9.69 µM (active) | 54.5 µM (active) | inactive |  | inactive | inactive | inactive |  | inactive | 9.69 µM (active) | 54.5 µM (active) and 27.3 µM (active) |  |
| CO/N=C(/C1=NOCCO1)c1ccccc1Oc1ncnc(Oc2ccccc2Cl)c1F |  |  | 4.85 µM (active) | inactive | inactive | inactive | inactive | inactive |  | 15.3 µM (active) |  | inactive | inactive |  |  | 17.2 µM (active) |  |  | 21.7 µM (active) |  |
| C[C@H]1[C@H](c2ccc(Cl)cc2)SC(=O)N1C(=O)NC1CCCCC1 | inactive | 48.6 µM (active) |  | inactive |  | inactive | inactive | inactive |  |  |  | inactive | inactive | inactive |  |  |  | inactive |  |  |
| CO/N=C(\C(=O)OC)c1ccccc1CO/N=C(\C)c1cccc(C(F)(F)F)c1 |  |  |  | inactive |  | inactive | inactive | inactive |  | 12.2 µM (active) |  | inactive |  | inactive |  |  |  |  |  |  |
| Nc1nc(N)c(N)c(N)n1 | inactive |  |  |  | inactive |  |  | inactive | inactive | inactive |  | inactive |  |  |  | inactive |  |  | inactive |  |
